Experimental data taken from PubChem BioAssay AID588354 (The Scripps Research Institute Molecular Screening Center, 2011).
Screen size: about 360,000 compounds; about 430 (0.12%) were called active.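 The calls were made as follows: active = inhibition above the campaign mean plus 3 SD, with each screening campaign given its own cutoff (cut at about 60% in these data); inactive = the rest.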 Shown is part of a subset that was picked to be rich in actives.

Biological target: Nuclear receptor coactivator 1 (Homo sapiens) (UniProt Q15788)
Sequence (Q15788 whole entry, looked up): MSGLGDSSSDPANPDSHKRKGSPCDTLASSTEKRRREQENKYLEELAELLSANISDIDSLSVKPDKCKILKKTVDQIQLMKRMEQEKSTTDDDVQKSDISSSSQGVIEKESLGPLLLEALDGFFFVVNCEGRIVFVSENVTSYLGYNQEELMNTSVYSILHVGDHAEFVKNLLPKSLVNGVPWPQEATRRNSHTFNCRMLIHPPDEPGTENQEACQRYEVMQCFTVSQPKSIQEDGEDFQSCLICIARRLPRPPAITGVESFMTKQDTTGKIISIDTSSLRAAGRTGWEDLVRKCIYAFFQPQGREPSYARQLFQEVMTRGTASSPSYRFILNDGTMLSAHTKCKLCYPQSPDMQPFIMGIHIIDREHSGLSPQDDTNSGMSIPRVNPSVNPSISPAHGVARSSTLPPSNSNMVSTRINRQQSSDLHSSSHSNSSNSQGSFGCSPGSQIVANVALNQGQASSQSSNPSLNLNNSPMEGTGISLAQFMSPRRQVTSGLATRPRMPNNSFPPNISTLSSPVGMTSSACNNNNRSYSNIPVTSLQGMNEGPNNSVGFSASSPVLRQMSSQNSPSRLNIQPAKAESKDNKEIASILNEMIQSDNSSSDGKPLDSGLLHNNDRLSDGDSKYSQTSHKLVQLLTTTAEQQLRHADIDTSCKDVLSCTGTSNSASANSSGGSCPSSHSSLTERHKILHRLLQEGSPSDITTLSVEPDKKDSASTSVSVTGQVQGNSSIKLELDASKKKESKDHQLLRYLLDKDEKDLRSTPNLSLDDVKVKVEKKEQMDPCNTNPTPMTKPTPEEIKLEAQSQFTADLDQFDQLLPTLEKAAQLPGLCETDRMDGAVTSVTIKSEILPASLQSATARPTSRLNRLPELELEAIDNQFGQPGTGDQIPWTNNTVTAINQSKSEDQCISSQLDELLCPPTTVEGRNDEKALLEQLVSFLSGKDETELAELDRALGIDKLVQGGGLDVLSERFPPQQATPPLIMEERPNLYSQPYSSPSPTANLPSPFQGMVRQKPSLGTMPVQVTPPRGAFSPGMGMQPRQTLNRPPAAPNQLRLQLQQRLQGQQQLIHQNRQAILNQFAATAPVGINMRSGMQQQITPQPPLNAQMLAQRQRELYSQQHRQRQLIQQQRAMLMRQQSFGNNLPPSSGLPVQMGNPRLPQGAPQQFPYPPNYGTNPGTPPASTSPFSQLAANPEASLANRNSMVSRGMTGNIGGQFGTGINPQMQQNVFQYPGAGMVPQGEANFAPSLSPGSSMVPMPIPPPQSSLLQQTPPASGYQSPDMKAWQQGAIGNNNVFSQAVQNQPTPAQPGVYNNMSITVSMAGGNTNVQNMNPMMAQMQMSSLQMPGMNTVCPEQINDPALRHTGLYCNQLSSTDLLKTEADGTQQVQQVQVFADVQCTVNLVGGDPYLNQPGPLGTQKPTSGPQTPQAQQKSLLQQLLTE
Experiment: SRC1 coactivator transcriptional activity inhibitors, primary screen, cell-based, luminescence (AID 588354);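 also: 0% = DMSO treated cells and 100% = gossypol at 36 µM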
Conditions: HEK293 GAL4-SRC1 luciferase reporter, at 3.6 µM, active compounds read high

inhibition, active:
COc1ccc2c(c1)c(=Cc1ccc(N(C)C)cc1)c1cc(-c3ccccc3)[n+](C)n12 64.1%
O=C(CC(O)(C(F)(F)F)C(F)(F)F)Nc1ccc(Cl)c(Cl)c1 71.9%
C=CCn1c(C)cc(C2=NNC(=NCC)SC2)c1C 87.5%

inhibition, inactive:
COc1ccc(CN2CCC(c3nc4ccc(Cl)cc4[nH]3)CC2)cc1 2.53%
CC(=O)c1cccc(NC(=O)N2CCCC2C(=O)NCCC(C)C)c1 (stereo unspecified) -16%
Cc1nc(COc2cc3oc(=O)cc(C)c3cc2Cl)cs1 -6.18%
CC(C)CCNC(=O)C(C)N(C(=O)Cn1nnc(-c2ccc(F)cc2)n1)C1CCCC1 (stereo unspecified) 5.49%
COc1cccc(OCc2cc(/C=N/NC(=O)c3nc(Cl)c(Cl)c(N)c3Cl)ccc2OC)c1 -14.2%
CCOP1(=O)C=C(C(C)(C)C)OC1c1ccc(F)cc1 (stereo unspecified) -6.16%
CCOc1cc(/C=N/NC(=O)c2c(C)nc3ccc(Cl)cn23)ccc1O 0.11%
CC1CCCC(C)N1/N=C/c1ccccc1OC(F)F (stereo unspecified) -2.18%
CC(C)(C)c1ccccc1NC(=O)CN1C(=O)NC2(CCCC2)C1=O -13.8%
O=C(Nc1cccc2c1CCCC2)C1CCN(C(=O)NC2CCCCC2)CC1 3.24%
Cc1cc(C)n2nc(C(=O)N(C)C(c3ccccc3)c3ccccc3)nc2n1 -3.03%
S=C(Cc1ccc(Cl)cc1)N1CCOCC1 -5.3%
Cc1ccccc1-c1cc(C(=O)NCC2CC2)n(CC2CC(c3cccnc3)=NO2)n1 (stereo unspecified) 2.14%
CCN(CC)C(=O)CSC1c2ccccc2C(=O)N1c1ccccc1 (stereo unspecified) -5.03%
CC(C)c1cccc(C(C)C)c1Nc1cn[nH]c1 -5.74%
CCc1ccc(C(=O)N2CCN(S(=O)(=O)c3sc(C(=O)O)c(C)c3C(=O)O)CC2)cc1 -9.2%
Nc1c(N(CCCO)C(=O)C2CCCC2)c(=O)[nH]c(=O)n1Cc1ccccc1 -4.42%
O=S(=O)(c1ccc(Cl)cc1)c1nc(-c2ccccc2F)oc1NCCN1CCOCC1 -8.54%
COc1cc2c3c(c1)/C(=C1/SC(=S)NC1=O)C(=O)N3C(C)(C)C=C2C -18%
Cc1ccnc2nc(C(=O)OCC(=O)N(CC(C)C)CC(C)C)nn12 2.84%
O=C(CCCN=C1NS(=O)(=O)c2ccccc21)OCC(=O)c1ccc(F)c(F)c1 -0.01%
C[C@@H](C(=O)N1CCNCC1)n1cc(CCC(=O)O)nn1 3.05%
CCn1nc(C)c(CNC(=O)C2CCC(=O)N(Cc3cccc(F)c3)C2)c1C (stereo unspecified) -37.5%
